# Source: PubChem BioAssay (Tox21)
# Inconclusive results are not listed. A number with no mark means an inactive call. Calls come from the whole dose curve; as a rule, active = well fitted cell-killing curve with a large enough effect in the repeat runs; inconclusive = weak or mixed curves; inactive = flat fitted curve, though single readings scatter.
# Test: qHTS RealTime-Glo MT Cell Viability Assay in HepG2 cells - 16 hour (AID 1224885); note: nearly all actives have a fitted effect of over 50% in size
# Conditions: RealTime-Glo luminescence; series mostly up to 76.8 µM; activity change, negative = cytotoxic: at the top concentration
# Text: U.S. Tox21 Program National Center for Advancing Translational Sciences [NCATS] NIH Chemical Genomics Center [NCGC] U.S. Environmental Protection Agency [EPA] National Institutes of Environmental Health Sciences [NIEHS] National Toxicology Program [NTP] U.S. Food and Drug Administration [FDA] Tox21 Assay Overview: Measure of cell viability is critical in the cell-base assay. Analysis of cell viability is necessary for the characterization of cell responses to cytotoxic drugs and environmental stress. A RealTime-Glo MT Cell Viability Assay to monitor cell viability in real time of continues cell culture during 40 hours of compound treatment was used to screen Tox21 10K library compounds in HepG2 cells. The RealTime-Glo MT Cell Viability Assay is a nonlytic, homogeneous, bioluminescent method to measure cell viability in real time using a simple, plate-based method. The assay involves adding NanoLuc luciferase and a cell-permeant prosubstrate to cells in culture. Viable cells reduce the proprietary prosubstrate to generate a substrate for NanoLuc luciferase. This substrate diffuses from cells into the surrounding culture medium, where it is rapidly used by the NanoLuc Enzyme to produce a luminescent signal. The signal correlates with the number of viable cells, making the assay well suited for cytotoxicity studies.
# Tox21 Assay Protocol Summary: The mixture of HepG2 cell suspension and reagents were dispensed at 600cells/6 ul/well in 1536-well tissue culture treated black solid bottom plates using a Multidrop dispenser. After the assay plates were incubated at a 37 C/5% CO2 incubator for 5 hours, 23 nL of compounds dissolved in DMSO, positive and negative controls was transferred to the assay plate by a pintool work station. The plates were incubated at 37 C for 40 hours. The luminescence intensity were measured at 0h, 8h, 16h, 24h, 32h and 40h time points using ViewLux plate reader during compound treatment.
# % is set by controls: 0 for no effect and ±100 for the full control effect.
row,SMILES,"activity change, negative = cytotoxic"
1,Cc1ccc(C=O)cc1C,-0.649%
2,CC(C)N(c1ccccc1)C(C)C,1.72%
3,COc1ccc(C2CNC(=O)C2)cc1OC1CCCC1 (stereo not given),2.01% [at 35.3 µM]
4,O=C(OCc1ccccc1)C(=O)OCc1ccccc1,4.56%
5,COc1nccnc1NS(=O)(=O)c1ccc(N)cc1,1.13% [at 35.3 µM]
6,Nc1cccc(O)c1,1.73%
7,C[C@@H](O)[C@H]1C(=O)N2C(C(=O)O)=C(SCCN=CN)C[C@H]12,0.205% [at 35.3 µM]
8,Nc1ccc2cc(S(=O)(=O)O)cc(O)c2c1,-0.584%
9,CC(=O)Nc1ccc(S(=O)(=O)Nc2ccc([N+](=O)[O-])cc2)cc1,-0.434% [at 35.3 µM]
10,C=C1CC/C=C(\C)CC[C@@H]2[C@@H]1CC2(C)C,0.728%
11,Brc1ccc(-c2ccccc2)cc1,-0.138%
12,CCCCCCCCC(=O)Cl,3.62%
13,C[C@H](CCC(=O)O)[C@H]1CC[C@H]2[C@@H]3C(=O)C[C@@H]4CC(=O)CC[C@]4(C)[C@H]3CC(=O)[C@]12C,3.79% [at 35.3 µM]
14,CNS(=O)(=O)CCc1ccc2[nH]cc(C3CCN(C)CC3)c2c1,-0.364% [at 35.3 µM]
15,O=C(OCC(O)CO)c1ccccc1Nc1ccnc2c(C(F)(F)F)cccc12 (stereo not given),-21.9% [at 35.3 µM]
16,CC(CC=O)CCCC(C)(C)O (stereo not given),-0.568%
17,CN(C)CCOCCO,0.234%
18,C=CCCCCCCCCCCCC,2.03%
19,Cc1cccc(OCC(O)CNC(C)(C)C)c1C (stereo not given),1.15% [at 35.3 µM]
20,c1ccc2nccnc2c1,1.04%

row,SMILES,"activity change, negative = cytotoxic"
1,N[C@@H](CCC(=O)Nc1ccc([N+](=O)[O-])cc1)C(=O)O,-0.432%
2,N#Cc1ccc(C(=O)O)cc1,0.299%
3,O=C1CC(c2ccc(Cl)cc2)CC(=O)N1,3.87% [at 35.3 µM]
4,O=C1c2ccccc2C(=O)N1CCl,-0.313%
5,CC(=O)c1ccc2c(c1)Cc1ccccc1-2,0.888%
6,CC(C)(C)NC(N)=O,1.73%
7,Nc1ccc(S(=O)(=O)Nc2ccc(Cl)nn2)cc1,4.65% [at 35.3 µM]
8,NC(CO)C(=O)NNCc1ccc(O)c(O)c1O (stereo not given),-8.87% [at 35.3 µM]
9,Cc1cc(NC(=O)C2=C(O)c3ccccc3S(=O)(=O)N2C)no1,0.874% [at 35.3 µM]
10,O=C(c1ccc(O)cc1)c1ccc(O)c(O)c1O,-7.52%
11,COC(=O)C1CC(=O)C(C(=O)OC)CC1=O (stereo not given),-8.58% [at 6.97 µM]
12,COCCOCCOCCOCCOCCO,0.558%
13,NNc1nnc(NN)c2ccccc12,3.03% [at 35.3 µM]
14,CC1=CCC(C(C)C)=CC1,4.42%
15,O=C1c2ccccc2C(=O)c2cc(S(=O)(=O)O)ccc21,2.7%
16,COc1ccc(-c2cc(=O)c3c(O)cc(O[C@@H]4O[C@H](CO[C@@H]5O[C@@H](C)[C@H](O)[C@@H](O)[C@H]5O)[C@@H](O)[C@H](O)[C@H]4O)cc3o2)cc1O,1.6% [at 35.3 µM]
17,CC(C)C(=O)OCCc1ccccc1,0.972%
18,O=C(CS(=O)Cc1ccco1)NC/C=C\COc1cc(CN2CCCCC2)ccn1 (stereo not given),2.28% [at 35.3 µM]
19,CCOCCOC(=O)/C=C/c1ccc(OC)cc1,6.58% [at 35.3 µM]
20,CC(=O)NCc1c(I)c(NC(C)=O)c(I)c(C(=O)O)c1I,-6.19% [at 35.3 µM]
